Consider three compounds from PubChem BioAssay (NCI).

Structures are written as SMILES. Compounds without any hit were thinned out: in the full panel of roughly 83,000, 20% have a hit.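 Assay: single dose, 48 h. Readout: percent growth (0 = no net growth; negative = cell death). Active: <10.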 Calls of active or inactive are those of the source.

For the assay, the system named is HL-60(TB) leukemia. In words: NCI-60 one-dose screen, 48 h (100 = growth as untreated, 0 = no growth, -100 = all killed). The note with it: 10 µM unless noted.
For `Cc1cccc(NC(=O)CCc2ccc(N3C(N)=NC(N)=NC3(C)C)cc2)c1`, the growth is 20.1% (inactive).

As for `C#CC(F)(F)[C@]1(O)CC[C@H]2[C@@H]3CCC4=CC(=O)CCC4=C3[C@@H](c3ccc(C(C)=O)cc3)C[C@@]21C`, the growth is -62.6% (active).

Consider `C/C(O)=C(/C=N/C(=S)Nc1ccccc1)C(=O)Nc1ccccc1C`, for which the growth was 94.7% (inactive).
